Over roughly 13,000 compounds, “IFI” has its median near 4; the highest 2% begin near 17. The sample as a whole holds a higher share of the highest values than the screen did.

This test is described as follows: GSK_TCMDC: Inhibition Frequency Index (IFI). The number of non-kinase HTS assays where a compound showed > 50 % inhibition, expressed as a percentage of the number of such assays in which the compound was tested. The test is classed as functional.
The compound `Clc1ccc(Nc2nc3nonc3nc2Nc2ccc(Cl)c(Cl)c2)cc1` displayed an IFI of 19.4%. Turning to `O=[N+]([O-])c1ccc2nc(Nc3ccc(Cl)c(Cl)c3)c(Nc3ccc(Cl)c(Cl)c3)nc2c1`, the IFI stood at 2.86%.

Compound `Clc1ccc(Nc2nc3ccc(Cl)cc3nc2Nc2ccc(Cl)cc2)cc1` had an IFI of 10.1%. Turning to `Nc1nccc2ccc(-c3ccncc3)cc12`, the IFI turned out to be 3%. Compound `CNc1ccc(CNCc2cccc(-c3ccc(-c4nc5cc(C(F)(F)F)ccc5[nH]4)cc3)c2)cc1` returned an IFI of 18.8%. Consider `CN(C)c1ccc(NC2=NC(N)=NC(C)(C)N2)cc1`, for which the IFI amounted to 1.82%.

Consider `COc1cc(NC(=O)c2sc(-c3ccc(Cl)cc3)cc2NC(=O)c2cccnc2)ccc1OCCN1CCCC1`, for which the IFI was found to be 7.19%. `N#Cc1cccc(C(=O)Nc2cccc(-c3ccc(C(=O)Nc4cccnc4)cc3)c2)c1`: the IFI was determined as 7.46%. `CC(C)COc1ccc(Cl)cc1Cc1ccc(-c2nc3ccc(C(F)(F)F)cc3[nH]2)o1` yielded an IFI of 11.3%. Turning to `O=C(Nc1ccc([N+](=O)[O-])cc1Cl)c1cc(Br)cc(Cc2ccccc2)c1O`, the IFI is 16.2%.

For the compound `Cc1[nH]c(C)c(-c2csc3ccccc23)c(=O)c1Cl`, the IFI stood at 0%. Turning to `CC(C)COc1ccc(Cl)cc1Cc1nc(-c2nc3ccc(CN4CCCCC4)cc3[nH]2)co1`, the IFI was 18.3%.

Take `Cc1cc2nc(N/C(N)=N/C(=O)NC3CCCCC3)nc(C)c2cc1C`: the IFI was 9.38%. Take `CN1CCN(c2ccc3[nH]c(-c4ccc(Cc5cc(Cl)ccc5OCc5ccccc5)o4)nc3c2)CC1`: the IFI amounted to 24.7%.

With `Cc1nc(Nc2ccc(F)cc2)nc(N2CCc3cc(O)ccc3C2C)c1C` (stereo unspecified), the IFI turned out to be 8.63%.

`CCCCCCCN1CC[C@@H](CCCc2ccnc3ccc(OCCCCNC(N)=O)cc23)[C@@H](CC)C1` showed an IFI of 8.76%. For the compound `COc1ccc(CNC2CCN(C)CC2)cc1-c1cccc(S(=O)(=O)NCc2ccccc2)c1`, the IFI is 11%. `Nc1nc(O)c2c(n1)CCc1c(Br)cccc1-2` displayed an IFI of 2.31%. On to `Cc1ccccc1CN1CCCN(Cc2ccc(C(=O)Nc3ccc(Cl)cc3)cc2)CC1`, for which the IFI worked out at 10.2%. In the case of `COc1ccccc1NC(=O)c1cc(C(=O)c2cc(Cl)ccc2O)cn(-c2ccccc2OC)c1=O`, the IFI stood at 0.97%. Compound `CC(C)Cc1cn(-c2nc(C(=N)N)cs2)c2cc(Cl)ccc12` came in with an IFI of 23.9%. In turn, `Nc1cccc(CNCc2ccc(-c3cccc(-c4nc5cc(C(F)(F)F)ccc5[nH]4)c3)cc2)c1` came in with an IFI of 15.2%. Take `COc1cc2nccc(Nc3ccc(OCc4ccc(NC(C)=O)cc4)cc3)c2cc1OC`: the IFI was 5.84%. In the case of `Cc1cccc(CNc2nc(C)cc(N[C@@H](CC(C)C)C(=O)NCc3cccc(F)c3)n2)c1` it was 9.52%; in that of `O=C(Nc1cc(C(F)(F)F)cc(C(F)(F)F)c1)c1cc(C(F)(F)F)cc(C(F)(F)F)c1`, 3.65%; in that of `OC(CNc1ccnc(Nc2ccc(Cl)cc2)n1)c1cccc(C(F)(F)F)c1` (stereo unspecified), 16.3%. On to `COc1ccc2nc(C)cc(N/N=C/c3cccc([N+](=O)[O-])c3)c2c1`, for which the IFI was 1.42%. For the compound `Cc1cc(NCCC(=O)Nc2ccccc2)nc(NCCOc2ccccc2)n1`, the IFI stood at 4.88%. In turn, `COc1cccc(C(O)CNc2ccnc(Nc3ccc(Cl)cc3)n2)c1` (stereo unspecified) gave an IFI of 19.8%. In the case of `CNc1nc(Nc2ccccc2C)nc2ccccc12` it was 2.21%.

Regarding `CC(C)COc1ccc(Cl)cc1Cc1ccc(-c2nc3ccc(Br)cc3[nH]2)o1`, the IFI worked out at 19.8%. As for `CC(C)COc1ccc(Cl)cc1Cc1ccc(-c2nc3ccc(F)cc3[nH]2)o1`, the IFI was 15.5%. Turning to `CNCc1cccc2nc(-c3ccc(Cc4cc(Cl)ccc4OCC(C)C)o3)[nH]c12`, the IFI was 16.7%.

`CN1CCN(Cc2cccc(Nc3nccc(Nc4ccc(Oc5ccccc5)cc4)n3)c2)CC1` showed an IFI of 3.01%.

Compound `Cc1ccc(CN2CCCN(Cc3cccc(NC(=O)c4cc5ccccc5s4)c3)CC2)cc1` returned an IFI of 10.2%. `CC(C)COc1ccc(Cl)cc1Cc1ccc(-c2nc3cc(F)c(F)cc3[nH]2)o1` yielded an IFI of 13.7%. Consider `Nc1nccc2ccc(-c3ccnc(NCc4cccnc4)n3)cc12`, for which the IFI came to 5.56%. Compound `C[C@H](Cc1ccc(OCCNC[C@H](O)c2cccc(Cl)c2)cc1)NC[C@H](O)c1ccc(Cl)c(Cl)c1` yielded an IFI of 11.4%.

`Nc1ccc(-c2ccc3ccnc(N)c3c2)cc1`: the IFI was 9.09%. Take `Cc1cccc(NC(=O)Nc2cccc(-c3ccc(-c4nc5cc(C(F)(F)F)ccc5[nH]4)cc3)c2)c1`: the IFI stood at 6.45%. In the case of `Cc1cc(N[C@@H](Cc2ccccc2)C(=O)NCCOc2ccccc2)nc(NCCc2ccccc2)n1` it was 16.3%; in that of `Cc1cccc2nc(-c3cccc(-c4cccc(CNCc5ccc(S(C)(=O)=O)cc5)c4)c3)[nH]c12`, 8.65%. The compound `CN(C)CC(=O)Nc1ccc(-c2ccc3ccnc(N)c3c2)cc1` had an IFI of 7.95%. Turning to `CCN(CC)/C(=N/C(=N)NCc1ccc(Cl)cc1)NCCCCCCN/C(=N\C(=N)NCc1ccc(Cl)cc1)N(CC)CC`, the IFI came out at 15.1%. In the case of `Cc1cc(NCCc2ccccc2)nc(NC(=N)Nc2cccc(F)c2)n1` it was 6.77%; in that of `CC(C)(C)C(=O)Nc1ccc(N2CCN(C(c3ccccc3)c3ccccc3)CC2)c(Cl)c1`, 3.51%. As for `O=C(Oc1ccc(Cl)cc1C(=O)Nc1ccc([N+](=O)[O-])cc1Cl)c1ccccc1`, the IFI was found to be 22.4%. Turning to `Cc1cccc2nc(-c3cccc(-c4ccc(NC(=O)c5ccncc5)cc4)c3)[nH]c12`, the IFI was determined as 4.42%. In the case of `CCN(CC)CCCCCNc1c2ccc(Cl)cc2nc2ccc(OC)cc12`, the IFI is 8.03%. For the compound `O=c1c(NCCCN(Cc2ccc(F)cc2)c2ccccn2)c(NCc2ccncc2)c1=O`, the IFI was found to be 0.7%.

Compound `Cc1cc(-c2cc(Cl)ccc2Cl)no1` displayed an IFI of 0%. The compound `CC(C)COc1ccc(Cl)cc1Cc1nc(-c2nc3ccc(CN4CCCC4)cc3[nH]2)co1` came in with an IFI of 16.1%. For the compound `COc1ccc(CCN(C)CCCN2CCC(NC(=O)c3cccc4c(=O)c5ccccc5sc34)CC2)cc1OC`, the IFI is 21.9%. `CN1CC[C@@H](Oc2cc(NC(=O)Nc3ccc(Cl)c(C(F)(F)F)c3)ccc2Cl)C1` had an IFI of 7.63%. In the case of `COC(=O)C(c1ccc(NC(=O)[C@H](CC(C)C)NC(=O)OC(C)(C)C)cc1)c1ccc(NC(=O)[C@H](CC(C)C)NC(=O)OC(C)(C)C)cc1` it was 0%; in that of `Cc1cc(N)c2cc(NC(=O)c3cc4ccccc4s3)ccc2n1`, 6.12%; in that of `Cc1cc(N[C@@H](Cc2ccccc2)C(=O)NCCOc2ccccc2)nc(NCCOc2ccccc2)n1`, 24.4%. Under `C=CCc1ccc(C[C@H](NC(=O)OC(C)(C)C)C(=O)OC)cc1` stands 18.9%. `C[C@H](Cc1ccc(OCCCCCCCOc2ccc(C[C@@H](C)NC[C@H](O)c3cccc(Cl)c3)cc2)cc1)NC[C@H](O)c1cccc(Cl)c1` displayed an IFI of 22.1%.

In turn, `ON=C1c2cc(OCCN3CCCCC3)c(Cl)cc2-c2cc(Cl)c(OCCN3CCCCC3)cc21` had an IFI of 9.42%.

`Cc1ccc(CNC(=O)[C@H](Cc2ccccc2)Nc2cc(C)nc(NCC3CCCCC3)n2)cc1` returned an IFI of 24.3%.

(Values after ChEMBL document CHEMBL1157539, “Thousands of chemical starting points for antimalarial lead identification” (Nature, 2010).)
